Results reported in publication PMC4336329 (PLoS ONE, 2015).
Screen size: about 310,000 compounds; about 2,200 (0.71%) showed an effect of 50% or more. Effects have a minus sign here. The sample holds strong results, similar compounds and a random draw of the others, so the mix is not that of the screen.

Each compound was assayed against human ether-à-go-go-related gene (hERG) potassium channel (human, UniProt Q12809) (assay: primary screen, population patch clamp on CHO cells stably expressing hERG; higher = less effect of the substance).
human ether-à-go-go-related gene (hERG) potassium channel, sequence (Q12809 whole entry, looked up): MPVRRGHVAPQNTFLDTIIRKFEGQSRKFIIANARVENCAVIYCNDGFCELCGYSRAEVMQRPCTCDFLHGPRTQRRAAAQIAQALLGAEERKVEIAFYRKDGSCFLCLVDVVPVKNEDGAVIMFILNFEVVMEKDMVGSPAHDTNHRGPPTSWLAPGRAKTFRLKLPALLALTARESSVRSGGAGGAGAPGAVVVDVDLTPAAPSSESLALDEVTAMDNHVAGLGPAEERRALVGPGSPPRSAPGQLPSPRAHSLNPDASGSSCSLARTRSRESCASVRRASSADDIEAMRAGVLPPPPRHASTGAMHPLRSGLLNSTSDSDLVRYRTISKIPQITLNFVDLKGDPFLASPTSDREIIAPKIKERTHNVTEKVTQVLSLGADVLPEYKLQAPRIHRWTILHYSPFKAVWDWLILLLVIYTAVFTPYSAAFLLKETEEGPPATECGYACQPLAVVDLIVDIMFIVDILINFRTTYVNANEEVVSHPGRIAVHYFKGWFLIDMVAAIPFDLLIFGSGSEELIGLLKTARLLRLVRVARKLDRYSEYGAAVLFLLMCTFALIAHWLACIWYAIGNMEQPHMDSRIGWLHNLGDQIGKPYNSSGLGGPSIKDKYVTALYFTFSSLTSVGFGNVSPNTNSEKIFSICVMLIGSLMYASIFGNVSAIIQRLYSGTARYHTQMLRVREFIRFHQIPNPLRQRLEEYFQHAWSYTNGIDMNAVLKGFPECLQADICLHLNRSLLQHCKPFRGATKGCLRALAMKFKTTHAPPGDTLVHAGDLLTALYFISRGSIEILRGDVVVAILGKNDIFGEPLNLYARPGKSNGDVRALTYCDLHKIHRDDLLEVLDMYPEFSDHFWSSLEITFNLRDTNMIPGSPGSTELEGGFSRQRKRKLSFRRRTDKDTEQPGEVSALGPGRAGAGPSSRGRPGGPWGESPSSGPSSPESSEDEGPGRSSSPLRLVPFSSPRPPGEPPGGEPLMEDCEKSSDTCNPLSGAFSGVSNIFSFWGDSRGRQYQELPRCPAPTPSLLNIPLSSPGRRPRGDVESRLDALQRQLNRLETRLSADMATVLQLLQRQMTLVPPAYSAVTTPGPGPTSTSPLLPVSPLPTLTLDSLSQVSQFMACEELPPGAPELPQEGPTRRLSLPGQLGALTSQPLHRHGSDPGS

Row | SMILES | hERG current change (%, negative = inhibition) at 1uM
1 | N/C(=N\OC(=O)CCC1CCCC1)c1cccc([N+](=O)[O-])c1 | -53.8%
2 | O=C(COc1ccc2c3c(c(=O)oc2c1)CCCC3)N1C[C@H]2C[C@@H](C1)c1cccc(=O)n1C2 | -6%
3 | Cc1ccc(CN2C3=NCCCN3c3ccccc32)cc1.Cl | -29.6%
4 | Cc1ccc(Cn2c(=N)c(C(=O)NC3CCCCC3)cc3c(=O)n4ccccc4nc32)cc1 | -5.62%
5 | CCCCN(CC)C(=O)Cc1ccccc1OC | 18%
6 | O=c1c(C=NCCN2CCNCC2)c(-c2ccccc2)[nH]n1-c1ccc([N+](=O)[O-])cc1 | -31%
7 | Oc1ccccc1N1CCN(Cc2ncc(-c3ccccc3)o2)CC1 | 7%
8 | CCCN1CCC(N(CCc2ccccc2)Cc2ccccc2)CC1 | -73.2%
9 | COc1cccc(-n2c(SCC(=O)NCCc3ccccc3)nnc2-c2ccoc2C)c1 | -50.4%
10 | N=c1c(C(=O)NCCN2CCOCC2)cc2c(=O)n3ccccc3nc2n1CCCN1CCOCC1 | 13.2%
11 | Cc1cccc(CN2CCCC(C(=O)c3ccc4c(c3)OCO4)C2)n1 (stereo not shown) | -16.8%
12 | CCOC(=O)c1cc2c(=O)n3ccccc3nc2n(CC2CCCO2)c1=NC(C)=O (stereo not shown) | 16.6%
13 | O=C(c1ccccc1)c1c[nH]c(C(=O)C(Cl)(Cl)Cl)c1 | 16%
14 | COc1ccc(/C(N)=N/OC(=O)CCc2ccccc2)cc1 | 4.26%
15 | N=c1c(C(=O)NCC2CCCO2)cc2c(=O)n3ccccc3nc2n1Cc1ccco1 (stereo not shown) | -83.1%
16 | O=C(c1cc2cc(F)ccc2[nH]1)N(Cc1cccnc1)CC1CCCN(C2CCCCC2)C1 (stereo not shown) | -81%
17 | COc1ccccc1N1CCN(CCCCOc2cccc3ccccc23)CC1.Cl | 9.44%
18 | CCC(=O)Nc1ccc(-c2nnc(SCC(=O)NCC3CCCO3)n2C)cc1 (stereo not shown) | 14.4%
19 | O=C(Nc1ccc(N2CCN(C(=O)c3ccco3)CC2)cc1)c1cc(Br)ccc1Cl | 8.3%
20 | O=C(Nc1ccc(F)cc1)N1CCN(CCc2ccccc2)CC1 | -9.52%
21 | S=c1[nH]nc(-c2ccncc2)n1/N=C/c1cccc(Cl)c1 | 8.7%
22 | C/C(=N\OCC(=O)Nc1ccc(OC(F)(F)F)cc1)c1ccc2c(c1)OCCO2 | 6.61%

Row | SMILES | hERG current change (%, negative = inhibition) at 1uM
23 | COc1ccc(N(CC(=O)O)S(=O)(=O)c2cccnc2)cc1 | 14.2%
24 | CC(C)c1ccc(C(=O)NCCCN2CCN(CCCNC(=O)c3ccc(C(C)C)cc3)CC2)cc1 | -86.4%
25 | CC(=O)N(c1ccccc1C)S(=O)(=O)c1ccc(Cl)cc1 | 10%
26 | CC(=O)NC(CC(=O)OCc1ccc([N+](=O)[O-])cc1)c1ccccc1 (stereo not shown) | -27%
27 | Nc1ccc(OCc2ccccc2)cc1 | 10.7%
28 | Cc1cc(Br)ccc1NC(=O)CN1C(=O)C2CC=CCC2C1=O (stereo not shown) | 2.16%
29 | CC(=O)Oc1ccc(/C(C)=N/N2CCN(Cc3ccc(C)cc3)CC2)cc1 | -69.8%
30 | CC(C)C(c1nnnn1Cc1ccccc1)N(CCCO)Cc1cc2cc3c(cc2[nH]c1=O)OCO3 (stereo not shown) | 10.4%
31 | Cl.Nc1nc(N2CCN(c3ccccn3)CC2)nc2ccccc12 | -52.8%
32 | CCOCCCNS(=O)(=O)c1ccc(NC(=O)C2CC(=O)N(c3ccc(C)cc3)C2)cc1 (stereo not shown) | 11.4%
33 | CCOC(=O)CSc1nnc(Cn2c(=O)sc3ccccc32)n1C | -3.18%
34 | Cc1ccccc1C(=O)c1cccn1CC(=O)NCCCN1CCc2ccccc2C1 | -70%
35 | O=C(NC1CCCCC1)c1ccccc1NC(=O)C1CC(=O)N(c2ccccc2)C1 (stereo not shown) | -64.3%
36 | O=[N+]([O-])c1ccccc1/C=C/C=N/N1CCCCC1 | 13%
37 | Cc1nc2sc(C(c3cccs3)N3CCN(c4ccccc4)CC3)c(O)n2n1 (stereo not shown) | 5.92%
38 | CC12CCC(=O)N1C(C(=O)Nc1cc(C(F)(F)F)ccc1N1CCOCC1)CS2 (stereo not shown) | 10.5%
39 | Cc1c(CCOC(=O)CC23CC4CC(CC(C)(C4)C2)C3)sc[n+]1CC(=O)c1ccccc1.[Br-] | -5.09%
40 | CCN1CCN(CCCNC(=O)CCC(=O)N2CC(C)Oc3ccc(C)cc32)CC1 (stereo not shown) | 6.55%
41 | Cc1ccc(S(=O)(=O)N(CC(=O)NCc2ccncc2)Cc2ccc(F)cc2)cc1 | -75%
42 | CC1CN(CC(O)COC(c2ccc(Cl)cc2)c2ccc(Cl)cc2)CC(C)O1.Cl (stereo not shown) | -2.64%
43 | Cc1cc(C)cc(N2C(=O)CC(c3ccccc3)CC2=O)c1 | 10.3%
44 | COc1cc(OC)cc(-c2nc(SCC(=O)Nc3ccccc3F)n[nH]2)c1 | 11.9%

Row | SMILES | hERG current change (%, negative = inhibition) at 1uM
45 | Cn1c(=O)c2c(ncn2CC(=O)N2CCN(c3ccccc3)CC2)n(C)c1=O | 8.13%
46 | COc1ccc(C(=O)CN2C3=NCCCN3c3ccccc32)cc1OC | -6.85%
47 | Oc1ccc(N2CCN(c3ccnc4cc(Cl)ccc34)CC2)cc1 | 5.36%
48 | COc1cccc(C2c3[nH]c4ccccc4c3C[C@H]3C(=O)N(C)CC(=O)N23)c1 (stereo partly shown) | -1.14%
49 | CCOC(=O)C1(CCOC)CCN(Cc2ccc(C(=O)OC)cc2)CC1 | 0.201%
50 | Cc1ccc(S(=O)(=O)NCc2ccc(C(=O)NCCCN3CCN(C)CC3)cc2)cc1 | 13.4%
51 | O=C(/C=C/c1ccc(Cl)cc1)NCc1ccncc1 | 9.09%
52 | CCN1CCc2c(sc(NC(=S)NC(=O)c3ccco3)c2C(N)=O)C1 | 15.8%
53 | COc1cc(OC)cc(C(C)=O)c1 | 14.7%
54 | COC(=O)c1cc(S(=O)(=O)NCC2CCN(Cc3cccc(F)c3)CC2)c[nH]1 | 2.87%
55 | COC(=O)CSc1nnc(-c2ccoc2C)n1-c1ccc(OC)cc1 | 8.81%
56 | COc1cccc(CC2(CO)CCCN(Cc3ccc(C)s3)C2)c1 (stereo not shown) | -10.6%
57 | O=C(NCc1ccco1)C1CCCN(S(=O)(=O)c2ccc(-n3cnnn3)cc2)C1 (stereo not shown) | -26.8%
58 | Cc1ccc2cc(C#N)c(N3CCN(C(=O)c4ccccc4)CC3)nc2c1 | -6.89%
59 | COC(=O)c1ccc(C)c(NC(=O)c2ccc(Cl)c([N+](=O)[O-])c2)c1 | 5.94%
60 | O=[N+]([O-])c1ccc(CN2CCCCCC2)cc1 | -0.361%
61 | COc1cccc2c1OCC/C2=N\NC(=O)COc1ccccc1C | -13.9%
62 | COc1ccc(CNC(=O)C(C)N2C(=O)NC(c3ccccc3)(c3ccccc3)C2=O)cc1 (stereo not shown) | -56.1%
63 | O=C(COC(=O)CCCOc1ccc(Cl)cc1Cl)NCc1ccccc1 | 1.55%
64 | O=C(Nc1cccc(F)c1)NC1CC2CCCC(C1)N2C1CC1 (stereo not shown) | 4.85%
65 | Cc1nc2cc(NC(=O)NCc3ccccc3)ccc2o1 | 16.2%
66 | COc1ccc(NC(=O)Nc2cc(C(=O)O)ccc2N2CC3CC(C2)c2cccc(=O)n2C3)c(OC)c1 (stereo not shown) | 5.08%

Row | SMILES | hERG current change (%, negative = inhibition) at 1uM
67 | COC(=O)c1c(NC(=O)c2cccs2)sc2c1CCC(C)C2 (stereo not shown) | 9.97%
68 | CCOC(=O)C(C)Sc1nc2c(c(=O)[nH]c(=O)n2C)n1Cc1ccc(Cl)cc1 (stereo not shown) | -78.7%
69 | COCCN(CC1CCCN(C2Cc3ccccc3C2)C1)C(=O)CCSC (stereo not shown) | -4.27%
70 | CCOC(=O)C1CCN(CC(O)COCc2ccc3c(c2)OCO3)CC1.Cl (stereo not shown) | 1.96%
71 | Cc1ccccc1N1CCN(CCCOc2ccc3c(C)cc(=O)oc3c2)CC1 | -56.2%
72 | CCCCc1nc(Cl)c(C#N)c2c1CCCC2 | 5.82%
73 | Cc1ccccc1OCC(O)CN1CCN(CC(O)COc2ccccc2C)C(C)C1.O=C(O)C(=O)O (stereo not shown) | -29%
74 | CCN(CC)S(=O)(=O)c1ccc(C(=O)Nc2c3c(nn2C(C)(C)C)CS(=O)(=O)C3)cc1 | 5.04%
75 | Cc1ccc(S(=O)(=O)NC2CCC(C(=O)O)CC2)cc1 (stereo not shown) | 9.17%
76 | CN1CCN(NC(=O)CN(C)S(=O)(=O)c2cc(Cl)ccc2Cl)CC1 | 6.96%
77 | CCCOc1ccc(C(=O)N2CCN(c3ccc(N)cc3Cl)CC2)cc1 | -6.51%
78 | CN(c1cccc(NC(=O)CN(c2cccc(F)c2)S(C)(=O)=O)c1)S(C)(=O)=O | 11.3%
79 | COc1ccc(NC(=O)CN2CCCCCC2)cc1OC | 7.92%
80 | CCCS(=O)(=O)c1c(S(=O)(=O)CCC)c2cnccn2c1C(=O)c1ccc(CC)cc1 | 0.628%
81 | CC(C)OCCCNC(=O)c1c(N)n(CC2CCCO2)c2nc3ccccc3nc12 (stereo not shown) | 6.34%
82 | O=C(CC1CC2CCC1C2)NCCc1ccc(Cl)cc1 (stereo not shown) | -0.305%
83 | CCCCCn1c(=O)c(C(=O)NCc2ccncc2)c(O)c2ccccc21 | 2.72%
84 | CC1CCCN(CCOCCOc2ccc(Br)cc2Cl)C1.O=C(O)C(=O)O (stereo not shown) | -7.22%
85 | Cc1cc(N2CCN(C)CC2)n2nc(-c3ccc(Cl)cc3)nc2n1 | -67.2%
